HCMV antiviral: human cytomegalovirus inhibition; HFF cells, HCMV-luciferase reporter, 72 h; hits give low values; activity change, negative = inhibition, % at 57.5 µM; 410,000 compounds, 4.5% hits; AID 1259415; in the data active = activity change below about -60%; inconclusive = no clear call, values can overlap the other calls; inactive = above about -39%
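Luciferase read-out from HCMV-luciferase-infected HFFs (MOI 1 PFU/cell) 72 h post infection at 37C; compounds added after 16 h cell attachment; activity normalized between buffer-only basal and Salinomycin (10uM) inhibitor controls.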
VACV Venus inh: inhibitors of vaccinia virus (Venus reporter) | Vaccinia virus Venus reporter expression, fluorescence | Potency, µM (highest dose often 36.5 µM), for the others: at the top dose activity change, negative = inhibition, most hits filed as inhibitors | 330,000 compounds, 0.46% hits; calls by dose curve; tested in A549 cells; note: potency is the fitted concentration of half-maximal effect; nearly all actives have a fitted effect of over 30% in size
FMDV inh: foot and mouth disease virus antiviral activity; FMDV antiviral cell-based qHTS; Potency, µM (highest dose often 57.9 µM), for inactives: at the top dose activity change, negative = inhibition, usual class: inhibitors; 410,000 compounds, 1.2% hits; AID 1159524; calls by dose curve; tested in HEK293T cells; note: read-out not given here; potency is the fitted concentration of half-maximal effect; nearly all actives have a fitted effect of over 45% in size
HCV inh: inhibitors of hepatitis C virus infection; Huh7.5.1 HCVcc-Cre infection, luciferase reporter, 44 h; AID 651820; 340,000 compounds, 3.4% hits; Potency, µM (top dose mostly 41.8 µM), inactives show top-dose activity change, negative = inhibition, usual class: inhibitors; active = well fitted inhibition curve with a large enough effect; inconclusive = small, poorly fitted or top-dose-only effect, or another doubt; inactive = no such curve, though single readings can be large or run the other way; note: potency is the fitted concentration of half-maximal effect
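Cells seeded at 1,000/well and cultured 4 h, then compounds added followed by HCVcc-Cre virus (~0.5 moi). After 44 h further culture, luciferase substrate was added, plates held 15 min at room temperature, and luminescence read for 15 sec.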
VACV mCherry inh: inhibitors of vaccinia virus infection (mCherry reporter signal); Vaccinia virus mCherry reporter infection, fluorescence; Potency, µM (titrated, usually from 36.5 µM), without a hit: top-dose activity change, negative = inhibition, most hits filed as inhibitors; 310,000 compounds, 0.63% hits; AID 720579; calls by dose curve; tested in A549 cells; note: potency is the fitted concentration of half-maximal effect; nearly all actives have a fitted effect of over 35% in size
An asterisk follows results filed as active; i = inactive; ? = inconclusive; . = not tested or not shown; + = active, no number; ! = not confirmed by another sample; [ ] = another dose, or the depositor's remark. The list is not random: actives were taken first. Their share in the collection is about 7.3%. % is set by controls: 0 for no effect and ±100 for the full control effect.

SMILES	HCMV antiviral	VACV Venus inh	FMDV inh	HCV inh	VACV mCherry inh
N[C@@H](Cc1cc(CP(=O)(O)O)cc(-c2ccccc2Cl)c1)C(=O)O	.	.	-9.8%	.	.
COC(=O)c1c(NC(=O)c2nc3ccccc3s2)sc2c1CC(C)(C)NC2(C)C	-26.2	11.2µM*	-28.5%	5.7%	?
CC(C)CCC(C)N=Cc1c(O)n(Cc2ccccc2)c(=O)c2ccccc12 (stereo unspecified)	6.9	-12.2%	-4.6%	6.9%	.
O=C(Nc1ccccc1)c1cccn(Cc2ccccc2)c1=O	-31.2	-9.5%	3.2%	10µM*	i
COc1ccccc1C1(O)CCN(CC(=O)Nc2nc(-c3ccccc3)cs2)CC1	-12.0	-10.0%	25.1µM*	10µM*	-19.7%
Cc1ccccc1CN(C)CCS(=O)(=O)c1cc(Cl)ccc1Cl	-29.4	?	-16.1%	-15.1%	5.01µM*
Oc1ccc2ccccc2c1CNc1ccc(Br)cn1	45.8	.	50.2%	?	.
O=c1[nH][nH]c2c(N=Cc3ccccc3O)ccc(F)c12	.	-1.9%	-21.1%	2.1%	-16.9%
Cc1ccc(NC(=O)c2ccc(NC(=O)C3CCCC3)cc2)c(C)c1	.	-10.3%	.	.	-21.9%
CN(C(=O)COC(=O)c1cc(-c2ccccc2Cl)nc2ccccc12)C1CCS(=O)(=O)C1 (stereo unspecified)	26.7	-15.1%	-25.3%	4.9%	-1.9%
OC(CN1C2=NCCN2c2ccccc21)c1ccc2c(c1)OCO2 (stereo unspecified)	8.0	11.2µM*	12.0%	?	-26.3%[1.46 µM]
COc1cccc(C(=O)Nc2nc(-c3nnn(-c4ccccc4C(F)(F)F)c3C)ns2)c1	-76.0*	-24.5%	-10.9%	.	-22.2%
O=C(/C=C/Nc1ccc(F)cc1Br)c1ccccc1	?	-3.1%	2.82µM*	0.3%	2.8%
CCCC(O)c1nc2ccccc2n1CCCOc1ccc(Cl)cc1 (stereo unspecified)	-75.7*	-20.3%	20µM*	.	-6.6%
COc1ccc(C)cc1S(=O)(=O)NCC(c1cccs1)S(=O)(=O)c1ccc(C)cc1 (stereo unspecified)	?	-19.2%	25.9%	.	-16.6%
CCOC(=O)C1CCN(C(=O)c2oc3ccc(S(=O)(=O)N4CC(C)CC(C)C4)cc3c2C)CC1 (stereo unspecified)	-33.0	.	-29.1%	4.47µM*	.
NC(=S)n1[nH]c(-c2ccc([N+](=O)[O-])cc2)c(N=Nc2ccc(Cl)cc2)c1=O	.	?	?	6.31µM*	?
Fc1cccc(CN2CCc3nc(Nc4ccc5c(c4)OCCO5)ncc3C2)c1F	-0.4	-9.6%	1.6%	.	-15.9%
CC1CCc2c(sc3ncnc(SCC(=O)N(C)C4CCS(=O)(=O)C4)c23)C1 (stereo unspecified)	+	.	-6.5%	-14.3%	.
O=C1c2ccccc2C(=O)N1CCCCSc1nc2ccccc2c(=O)n1CCCN1CCOCC1	-103.7*	11.6%	-19.0%	-19.4%	-2.9%
CCO/C(=C/c1sc2ccc(OC)cc2[n+]1CCCS(=O)(=O)[O-])CC	14.8	.	-19.4%	10.6%	.
Cc1ccc(CNC(=O)CN2C(=O)COc3ccc(S(=O)(=O)N4CCC(C)CC4)cc32)cc1	-25.9	-6.3%[7.34 µM]	-6.9%	.	-11.0%[7.34 µM]
Cc1nc2ccc(C(=O)OC(C)C(=O)c3c(C)[nH]c4ccccc34)cc2nc1C (stereo unspecified)	.	13.5%	.	.	-17.6%
CCOC(=O)c1ccc(N2C(=O)c3n[nH]c(C)c3C2c2cccc(Br)c2)cc1 (stereo unspecified)	-32.5	-2.7%[7.34 µM]	-28.6%	.	-4.0%[7.34 µM]
COc1ccc(C(NC(C)=O)c2ccc3cccnc3c2O)cc1OC (stereo unspecified)	.	?	.	.	7.94µM*
SMILES	HCMV antiviral	VACV Venus inh	FMDV inh	HCV inh	VACV mCherry inh
COc1ccc2ccccc2c1CN1CCc2nnc(C(NS(C)(=O)=O)C(C)C)n2CC1 (stereo unspecified)	.	-11.2%	-18.6%	.	-7.2%
NC(CO)c1csc(Nc2ccc(C(F)(F)F)cn2)n1 (stereo unspecified)	1.3	2.2%	-3.0%	.	38.0%
CCc1cccc(CC)c1NC(=O)COC(=O)/C(C#N)=C/c1ccc(OC)cc1	8.1	-11.3%	-18.6%	-1.2%	i
CCOC(=O)C1CCCN(C(=O)c2cc(-c3ccc(C)cc3)on2)C1 (stereo unspecified)	2.8	-8.0%	.	-18.9%	i
COCCNC(=O)c1c(N)n(-c2cccc(C)c2)c2nc3ccccc3nc12	-29.8	-12.9%	0.0%	11.2µM*	.
Cc1ccc(N2CCN(C(=O)c3cc(-c4ccc(F)cc4)[nH]c3C)CC2C)cc1 (stereo unspecified)	-8.2	?	-23.9%	11.2µM*	10µM*
COc1ccc(O)c(O)c1/C=C1\[C@@H](C)CCC2C(C)(C)CCC[C@]12C (stereo partly specified)	2.6	.	.	.	.
COCCN(C)C(=O)c1cnn(-c2nccc(-c3cc(C)sc3C)n2)c1C	.	5.7%	44.1%	.	-10.5%
Cc1ccc2oc3c(c(=O)c2c1)C(c1ccc(O)cc1)N(c1nc(C)c(C)s1)C3=O (stereo unspecified)	4.9	8.3%	-14.5%	.	-7.0%
N=c1n(CC(=O)c2ccc([N+](=O)[O-])cc2)c2ccccc2n1Cc1ccccc1	-82.7*	-13.2%	-15.5%	?	i
